This is one part of the list. The true hit rate is not given.
Molecular target: furin, P09958
Assay: furin cleavage Z-score vs untreated control; higher = more cleavage, active = 3.5 or more, inactive = 1 or less, 8 variable residues between constant flanks
Method in brief: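 Magnetic beads held 8-mer peptides by the N-terminus, each fused to a cDNA oligonucleotide, and purified furin was added for 7.5, 15 or 30 min. Released DNA was sequenced after PCR adapter tagging. The cleavage Z-score is the log count relative to furin-free reactions, lowess-adjusted and divided by median absolute deviation.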
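Further: purified furin at 1:10 enzyme:substrate in 50 mM HEPES pH 7.5.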

Chain of furin, P09958 (P09958 whole entry): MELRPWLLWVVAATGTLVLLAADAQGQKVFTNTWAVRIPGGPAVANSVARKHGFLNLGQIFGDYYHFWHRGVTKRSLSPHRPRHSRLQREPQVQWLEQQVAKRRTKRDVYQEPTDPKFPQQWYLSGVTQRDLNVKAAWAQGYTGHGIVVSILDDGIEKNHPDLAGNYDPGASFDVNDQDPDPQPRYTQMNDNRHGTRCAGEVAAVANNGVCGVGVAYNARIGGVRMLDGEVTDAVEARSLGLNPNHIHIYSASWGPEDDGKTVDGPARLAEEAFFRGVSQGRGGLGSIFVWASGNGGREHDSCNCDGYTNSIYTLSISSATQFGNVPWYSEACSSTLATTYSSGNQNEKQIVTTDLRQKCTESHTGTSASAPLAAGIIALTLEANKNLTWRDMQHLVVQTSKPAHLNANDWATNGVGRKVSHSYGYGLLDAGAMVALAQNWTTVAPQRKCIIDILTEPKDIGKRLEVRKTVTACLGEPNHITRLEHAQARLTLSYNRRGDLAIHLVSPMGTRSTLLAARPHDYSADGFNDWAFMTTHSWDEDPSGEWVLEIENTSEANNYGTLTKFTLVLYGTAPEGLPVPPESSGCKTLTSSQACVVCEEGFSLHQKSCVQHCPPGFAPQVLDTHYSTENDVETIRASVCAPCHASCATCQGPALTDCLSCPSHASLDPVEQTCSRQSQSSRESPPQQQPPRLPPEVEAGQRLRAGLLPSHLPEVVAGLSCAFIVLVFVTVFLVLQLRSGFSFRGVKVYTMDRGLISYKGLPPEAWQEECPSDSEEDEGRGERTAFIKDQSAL

| Sequence | furin cleavage Z-score (7.5 min) | furin cleavage Z-score (15 min) | furin cleavage Z-score (30 min) |
| --- | --- | --- | --- |
| CAAKSVCGPVAGNASASA [HC410] | -0.0296 (inactive) | 1.97 | -1.19 (inactive) |
| CAVYNHLTPLAGNASASA [HC635] | -0.863 (inactive) | 0.0646 (inactive) | -0.69 (inactive) |
| CAEEPCHRPSAGNASASA [HC2332] | 0.704 (inactive) | 0.583 (inactive) | -1.24 (inactive) |
| CARVWRDSFLAGNASASA [FS-2407] | -0.29 (inactive) | 1.62 | 0.504 (inactive) |
| CARVARSRELAGNASASA [FS-1842] | 4.74 (active) | 5.44 (active) | 7.45 (active) |
| CAKLKRSHELAGNASASA [FS-2868] | 0.465 (inactive) | 2.2 | 1.3 |
| CARVARLLSAAGNASASA [FS-3114] | -1.2 (inactive) | 0.294 (inactive) | -1.59 (inactive) |
| CAFLKRSGRDAGNASASA [FS-1324] | 4.93 (active) | 3.96 (active) | 4.12 (active) |
| CARVARSGRDAGNASASA [FS-3115] | 2.88 | 2.99 | 4.3 (active) |
| CATPAETTVRAGNASASA [HC926] | -0.713 (inactive) | 1.4 | -0.157 (inactive) |
| CAGALVAFKIAGNASASA [HC1091] | -1.03 (inactive) | -0.999 (inactive) | -1.45 (inactive) |
| CAMGSSYGFQAGNASASA [HC1464] | 0.332 (inactive) | -0.28 (inactive) | -0.392 (inactive) |
| CAEHFRKKRSAGNASASA [FS-1450] | 13.1 (active) | 12 (active) | 10.4 (active) |
| CASYFRKKRSAGNASASA [FS-1288] | 10.9 (active) | 10.4 (active) | 8.85 (active) |
| CAEHVRKLRSAGNASASA [FS-990] | 9.51 (active) | 9.45 (active) | 7.69 (active) |
| CAVVCCSMSDAGNASASA [HC2091] | -0.81 (inactive) | 0.345 (inactive) | -0.759 (inactive) |
| CALCECYDAGAGNASASA [HC919] | -0.871 (inactive) | 0.625 (inactive) | -1.3 (inactive) |
| CAGHVKNGTMAGNASASA [HC1179] | 0.572 (inactive) | 0.821 (inactive) | 0.846 (inactive) |
| CAVALSTTGEAGNASASA [HC843] | -1.85 (inactive) | -1.96 (inactive) | -0.758 (inactive) |
| CARFSKSADEAGNASASA [FS-2927] | -0.221 (inactive) | -0.408 (inactive) | -0.912 (inactive) |
| CARIRRDANEAGNASASA [FS-3189] | 13.3 (active) | 13.5 (active) | 9.85 (active) |
| CARIRRGTDEAGNASASA [FS-1956] | 12.4 (active) | 12.2 (active) | 8.37 (active) |
| CARGARGVRVAGNASASA [FS-2929] | -0.658 (inactive) | -0.415 (inactive) | -0.385 (inactive) |
| CARIKKDKKEAGNASASA [FS-2951] | -1.75 (inactive) | -0.739 (inactive) | -0.88 (inactive) |
| CARIRRDVRVAGNASASA [FS-1899] | 8.22 (active) | 10.4 (active) | 7.12 (active) |

Reference: the supplement of paper PMC3545927
